Experimental data reported in ChEMBL document CHEMBL1157539, “Thousands of chemical starting points for antimalarial lead identification” (Nature, 2010).

What was measured:
Assay type in all cases: functional
[1] = tested on: Plasmodium falciparum; assay: GSK_TCMDC: Inhibition of Plasmodium falciparum 3D7 in whole red blood cells, using parasite LDH activity as an index of growth. Test compounds present at 2uM
[2] = tested on: Plasmodium falciparum; assay: GSK_TCMDC: Inhibition of Plasmodium falciparum Dd2 in whole red blood cells, using parasite LDH activity as an index of growth. Test compounds present at 2uM
[3] = tested on: HepG2; assay: GSK_TCMDC: Percent inhibition of human HepG2 cell line. Test compounds present at 10uM.

Row | Structure (SMILES) | Inhibition [1] [%] | Inhibition [2] [%] | Inhibition [3] [%]
1 | CC(=O)Nc1ccc(CN2CCN(C(c3ccc(F)cc3)c3ccc(F)cc3)CC2)cc1 | 93 | 79 | 4
2 | Oc1ccc(CCNc2nc(N/N=C/C=C/c3ccc(Cl)cc3)nc(N3CCNCC3)n2)cc1 | 98 | 52 | 17
3 | COc1ccc2nc3cc(Cl)ccc3c(NCCCN3CCNCC3)c2c1.Cl | 100 | 74 | 18
4 | COc1cc2nc(C)nc(Nc3ccc4c(ccn4Cc4ccccc4)c3)c2cc1OC.Cl | 100 | 99 | 2
5 | Cc1cccc(C)c1C1CCN(C2CCC(NC(=O)/C=C/c3ccccc3)CC2)CC1 (stereo not given) | 100 | 45 | 42
6 | COc1cc(OC)c2c(c1Cl)O[C@]1(C2=O)C(=O)C(Cc2ccccc2)(Cc2ccccc2)C(=O)C[C@H]1C | 90 | 45 | 0
7 | Cc1ccc(Cl)cc1NC(=O)c1c(-c2ccccc2Cl)noc1C | 88 | 37 | 9
8 | CC1CCC(NCc2c(O)ccc3ccccc23)CC1.Cl (stereo not given) | 95 | 77 | 13
9 | COc1cc(Nc2nccc(N3CCC(NC(=O)Nc4cc(C)ccc4C)C3)n2)cc(OC)c1OC (stereo not given) | 91 | 52 | 13
10 | N=C(N)Nc1nc(-c2cccc(NC(=O)CCCCCCCON3C(N)=NC(N)=NC34CCCCC4)c2)cs1 | 96 | 89 | 1
11 | O=C(Nc1ccc2c(c1)CCC2)c1ccc(N2CCN(c3ccncc3)CC2)cn1.O=C(O)C(F)(F)F | 99 | 58 | 56
12 | COc1cc2nc(N3CCC(CNC(=O)c4cc5ccccc5s4)CC3)nc(N)c2cc1OC | 100 | 100 | 8
13 | CN1CCN(S(=O)(=O)c2ccc3nccc(Nc4ccc(Oc5ccccc5)cc4)c3c2)CC1.Cl | 98 | 91 | 0
14 | CC1=C(C(=O)OCCOCc2ccccc2)C(c2ccccc2C(F)(F)F)C(C(=O)OCCOCc2ccccc2)=C(C)N1 | 89 | 87 | 0
15 | Cc1sc(N2CCCCC2)nc1C(=O)Nc1ccc(F)cc1C(F)(F)F.O=C(O)C(F)(F)F | 86 | 35 | 0
16 | COc1ccc2c(c1)ncn2-c1cc(OCc2ccncc2Br)c(C(N)=O)s1 | 95 | 50 | 14
17 | Cc1cc(N[C@@H](CC(C)C)C(=O)NCc2cccc(F)c2)nc(NCC2CCCCC2)n1.O=C(O)C(F)(F)F | 99 | 70 | 3
18 | Cc1cc(F)ccc1N(c1nc(-c2cc(Cl)ccc2Cl)cs1)C1CCNC1.O=C(O)C(F)(F)F (stereo not given) | 99 | 3 | 19

Row | Structure (SMILES) | Inhibition [1] [%] | Inhibition [2] [%] | Inhibition [3] [%]
19 | COc1ccc(Nc2ccnc3cc4ccccc4cc23)cc1.Cl | 100 | 73 | 32
20 | CN1CCCC1CCNCc1cccc(-c2cnc(N3CCCC(C)(C)C3)nc2)c1 (stereo not given) | 98 | 95 | 99
21 | COc1ccc(N2CCN(c3nc(Nc4ccc(NC(C)=O)cc4)nc(N4CCCC4)n3)CC2)cc1 | 91 | 38 | 0
22 | COc1ccccc1N1CCN(CCCCNC(=O)c2ccc(NC(=O)c3ccc(OC(F)(F)F)cc3)cc2)CC1.Cl | 100 | 39 | 29
23 | O=c1cc(NCCCNCc2cc(Cl)cc(Cl)c2OCc2ccccc2)[nH]c2ccccc12 | 91 | 50 | 0
24 | COc1ccc([N+](=O)[O-])cc1N(Cc1ccccc1-c1ccccc1)S(=O)(=O)c1ccc(C(F)(F)F)cc1 | 96 | 66 | 3
25 | O=C(NCCNc1noc(-c2sccc2Br)n1)c1ccc(Cl)cc1 | 93 | 1 | 0
26 | COc1ccc(-c2cnc3ccc(N4CCCC4)nn23)cc1OC.O=CO | 98 | 98 | 40
27 | CC(=O)N1Cc2ccccc2C1=O | 97 | 0 | 10
28 | CCn1c(-c2nonc2N)nc2c(-c3cccc(NC(=O)Nc4ccc5c(c4)CCC5)c3)ncc(OCCCN)c21.O=C(O)C(F)(F)F | 99 | 94 | 26
29 | Cl.NC1=NC(c2ccccc2)N(c2ccccc2)C(N)=N1 (stereo not given) | 96 | 85 | 0
30 | Cc1ccc(C(=O)Nc2ccc(Cl)c(N3CCN(CCc4ccccc4)CC3)c2)cc1.O=C(O)C(F)(F)F | 90 | 14 | 17
31 | O=c1cc(NCCCNCc2[nH]c3cc(Cl)cc(Cl)c3c2Cn2cccn2)[nH]c2ccccc12 | 86 | 2 | 5
32 | CN1CCC(N(Cc2ccc(N3CCN(Cc4c[nH]c5ccc(Cl)cc45)CC3)nc2)C2CC2)CC1 | 100 | 76 | 96
33 | CCC(C)CN1CCN(c2ccc(NC(=O)c3cccs3)cc2)C(C)C1.O=C(O)C(F)(F)F (stereo not given) | 95 | 95 | 0
34 | CC(C)(CNC(=O)[C@H]1CCCCN1)c1nc(-c2ccc(Cl)c(O)c2)c(-c2ccncc2)[nH]1.Cl | 98 | 98 | 6
35 | Cc1cc(N[C@@H](Cc2ccccc2)C(=O)NCc2cccs2)nc(NCCc2cccnc2)n1.O=C(O)C(F)(F)F | 84 | 38 | 10
